PAFAH1B3 inh: inhibitors of human PAFAH1B3; Q15102; recombinant PAFAH1B3, FP-rhodamine probe, fluorescence polarization; inhibition, % at 3.39 µM; 340,000 tested, 0.28% active;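 active means inhibition above the screen-wide average of all tested compounds plus 3 SD, cut at about 25% in these data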;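 further: 0% = enzyme with DMSO only and 100% = wells lacking PAFAH1B3 protein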
PAFAH2 inh: PAFAH2 (human) inhibition; 340,000 tested, 0.99% active; inhibition, % at 3.39 µM; recombinant PAFAH2, FP-rhodamine activity probe, fluorescence polarization; Q99487;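 active means inhibition above the mean over all tested compounds plus 3 SD, cut at about 30% in these data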;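 further: inhibitors block probe labeling of enzyme so polarization drops; 0% = enzyme with DMSO and 100% = wells lacking PAFAH2 protein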
ATG4B inhibitor: inhibitors of human ATG4B cysteine protease | ATG4B cleavage of LC3-PLA2, NBD-HPC fluorescence, 1 h | AID 504462 | inhibition, % at 8.33 µM | 340,000 tested, 0.51% active; in the data active means inhibition above about 40%
Target sequence (Q9Y4P1 whole entry, looked up): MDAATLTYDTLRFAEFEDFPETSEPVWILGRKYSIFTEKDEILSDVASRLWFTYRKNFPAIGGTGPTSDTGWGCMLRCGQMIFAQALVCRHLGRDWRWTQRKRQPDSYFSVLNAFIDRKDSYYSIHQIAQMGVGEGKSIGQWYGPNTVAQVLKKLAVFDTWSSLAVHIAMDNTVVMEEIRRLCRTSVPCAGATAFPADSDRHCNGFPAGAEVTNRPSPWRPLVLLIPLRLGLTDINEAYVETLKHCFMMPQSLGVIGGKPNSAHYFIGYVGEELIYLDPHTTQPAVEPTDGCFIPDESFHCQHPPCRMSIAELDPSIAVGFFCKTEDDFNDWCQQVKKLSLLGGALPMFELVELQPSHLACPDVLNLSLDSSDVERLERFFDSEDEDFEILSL
PAFAH1B2 inh: blocks human PAF acetylhydrolase 1b catalytic subunit 2; P68402; recombinant PAFAH1B2, FP-rhodamine activity probe, fluorescence polarization; inhibition, % at 3.39 µM; 340,000 tested, 1.2% active;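 active means inhibition above the mean of all tested compounds plus 3 SD, cut at about 24% in these data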;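 further: 0% = enzyme with DMSO and 100% = wells lacking PAFAH1B2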
Target sequence (P68402 whole entry, looked up): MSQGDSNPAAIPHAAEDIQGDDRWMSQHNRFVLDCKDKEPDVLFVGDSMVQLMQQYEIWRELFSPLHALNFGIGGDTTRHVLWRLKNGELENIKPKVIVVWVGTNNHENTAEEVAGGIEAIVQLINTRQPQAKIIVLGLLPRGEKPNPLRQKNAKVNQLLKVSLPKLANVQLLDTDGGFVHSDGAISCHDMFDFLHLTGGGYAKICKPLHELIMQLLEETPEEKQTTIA
pPAFAH FP inh: inhibitors of human plasma PAF acetylhydrolase (pPAFAH). Q13093. recombinant pPAFAH, FP-rhodamine probe fluorescence polarization. inhibition, % at 3.39 µM. 330,000 tested, 1.5% active;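 active means inhibition above the mean inhibition across the screen plus 3 SD, cut at about 25% in these data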;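 further: inhibitors block binding of the rhodamine activity-based probe so polarization drops; 0% = enzyme with DMSO and 100% = wells lacking pPAFAH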
DAGLB inh: diacylglycerol lipase beta (human) inhibition; Q8NCG7; HEK293T DAGLB membrane lysate, EnzChek fluorogenic substrate; inhibition, % at 5.17 µM; 340,000 tested, 0.059% active; AID 504411; in the data active means inhibition above about 34%;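 further: 0% = enzyme with vehicle and 100% = wells lacking enzyme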
Starred values were filed as active, the others as inactive; / = not tested or not shown. Hits are enriched below; roughly 3% of the tested compounds scored in any of these assays.

SMILES	PAFAH1B3 inh	PAFAH2 inh	ATG4B inhibitor	PAFAH1B2 inh	pPAFAH FP inh	DAGLB inh
Cc1nnc2ccc(-c3ccc(NS(=O)(=O)c4ccc(Cl)s4)cc3)nn12	3.0	-1.1	-11.1	-1.9	26.1*	1.1
CCOC(=O)C1=C(C)NC(=O)NC1c1ccc(N(C)C)cc1 (stereo not drawn)	-3.6	-1.3	-3.8	-5.0	/	1.7
CCn1c(C)nc2cc(C(=O)NNC(=O)c3ccc(C)cc3)ccc21	-6.3	-4.0	0.5	3.1	2.8	0.6
O=C(CSc1nnc(CCc2ccccc2)n1-c1ccc(Cl)cc1)NCc1ccccc1	5.4	5.3	-1.9	9.2	34.7*	1.4
CCN(CC)c1ccc(/C=C2\CCC(/C=N/NC(=O)c3ccc(=O)n(C)c3)=C2N2CCOCC2)cc1	5.5	-0.7	-13.1	3.4	29.2*	-8.6
COc1cc(/C=C/C(=O)OCC(=O)NCC(=O)Nc2cccc(C)c2C)ccc1OC(F)F	2.4	-0.1	-10.7	1.6	0.3	-2.1
COc1ccc2cc(CN(CC3CCCO3)C(=S)Nc3ccccc3)c(=O)[nH]c2c1 (stereo not drawn)	2.6	-0.7	5.2	6.2	8.1	1.7
COc1ccc(C/C(=N\OC(C)=O)c2ccc(OC)cc2)cc1	1.3	2.1	1.2	29.5*	1.7	-2.6
NC1=NC(=O)/C(=C/c2cn(CCC(=O)O)nc2-c2ccc(Cl)cc2)S1	5.9	5.0	-2.9	50.5*	0.8	5.1
Cc1ccc(NS(=O)(=O)c2ccccc2)c2c1CC(C)(C)O2	-3.1	0.7	-8.6	2.1	29.3*	-4.3
COc1ccc(/C=C2\Oc3cc(OC(=O)N4CCOCC4)ccc3C2=O)cc1	6.9	11.6	-14.7	4.8	27.0*	-2.3
COc1ccc(S(=O)(=O)N(C)C[C@H]2Oc3ccc(NS(=O)(=O)c4ccccc4)cc3C(=O)N([C@H](C)CO)C[C@@H]2C)cc1	5.3	5.4	-4.0	8.9	9.9	-3.5
C[C@H](CO)N1C[C@H](C)[C@@H](CN(C)S(=O)(=O)c2ccccc2)Oc2c(NC(=O)Nc3ccc(C(F)(F)F)cc3)cccc2C1=O	-10.8	-28.9	-48.5	25.7*	12.4	-1.0
COc1ccc(S(=O)(=O)NCc2ccc3c(c2)cc(C)n3C)cc1	-0.6	18.9	-16.0	5.5	12.8	12.2
N/C(=C\C(=O)c1cc(Cl)ccc1O)C(Cl)(Cl)Cl	78.9*	15.3	-9.8	0.1	4.5	-0.7
O=C(NCc1ccc(Cl)cc1)C(=O)NCC1OCCN1S(=O)(=O)c1cc(F)ccc1F (stereo not drawn)	-0.4	3.4	0.0	30.0*	11.3	0.1
CCOC(=O)CCc1ccc(NC(=O)/C=C/c2ccc([N+](=O)[O-])o2)cc1	8.0	-0.3	2.6	-1.0	/	3.0
COc1ccc(S(=O)(=O)Nc2ccc3c(c2)C(=O)N([C@H](C)CO)C[C@H](C)[C@@H](CN(C)S(=O)(=O)c2ccccc2)O3)cc1	9.9	-2.7	-21.9	40.4*	8.6	-1.8
COc1ccc(NS(=O)(=O)c2cccc(C(=O)NCC(c3ccco3)N3CCCCC3)c2)cc1 (stereo not drawn)	3.8	3.7	-11.6	0.6	30.7*	1.6
O=C(NCCN1C(=O)S/C(=C\c2ccccc2F)C1=O)C1=COCCO1	1.3	-11.8	5.3	8.9	4.0	-2.1
O=C1/C(=C/c2ccco2)CCc2ccccc21	6.0	3.9	21.1	-1.4	10.9	-12.4
Cc1cc(C(=O)COC(=O)/C=C/c2cccc(F)c2)c(C)n1C	1.4	3.4	5.5	3.8	-0.6	-5.0
O=Cc1c(NCc2ccccc2Cl)c2ccccc2[nH]c1=O	6.6	-37.5	3.5	3.4	6.6	-1.2
Cc1noc(NS(=O)(=O)c2ccc(NC(=O)CSc3ncccn3)cc2)c1C	3.1	-0.7	-10.4	-2.4	8.6	-1.3
CCN(CC(=O)Nc1ccccc1C(F)(F)F)C(=O)C1CCC1	3.6	3.9	-6.2	7.6	4.6	0.7
SMILES	PAFAH1B3 inh	PAFAH2 inh	ATG4B inhibitor	PAFAH1B2 inh	pPAFAH FP inh	DAGLB inh
CC(C)c1ccc(NS(=O)(=O)c2ccc(-n3cccn3)cc2)cc1	0.6	-10.0	-0.4	-5.7	25.4*	-3.6
Cc1ccccc1CC(=O)Nc1ccc(S(=O)(=O)N2CCN(C)CC2)cc1	-2.8	-1.1	-6.8	10.6	-3.8	-2.6
COc1ccccc1CNC(=O)COC(=O)c1ccc(C)c(S(=O)(=O)N2CCCCC2)c1	9.9	42.1*	-2.9	5.0	26.9*	-3.0
Cc1cc(=O)oc2c3c(cc(OCC(=O)NC4CC4)c12)OC(C)(C)CC3	-0.7	14.2	-34.2	4.5	12.6	0.6
CCn1c2ccccc2c2cc(NC(=O)COC(=O)c3ccc(O)cc3)ccc21	12.8	24.3	0.7	-0.7	32.8*	3.4
N#Cc1ccsc1NC(=O)CSc1nnc(-c2ccccc2)o1	1.7	6.8	-8.2	0.2	34.1*	-0.3
Cc1ccc(S(=O)(=O)N2CCOCC2)cc1NC(=O)COC(=O)CNC(=O)c1ccc(Oc2ccccc2)cc1	3.5	4.5	-15.4	-2.4	28.4*	-2.6
CC(C)c1ccc(C(CC(=O)c2ccc(Cl)cc2)C(=O)O)cc1 (stereo not drawn)	-1.9	-13.8	-7.5	38.2*	4.6	6.5
C[C@@H]1CN([C@@H](C)CO)C(=O)CCCn2nncc2CO[C@H]1CN(C)C(=O)NC1CCCCC1	/	/	/	/	/	-2.1
O=C(O)C1CCN(S(=O)(=O)c2ccc(Cl)s2)CC1	8.0	1.1	-8.4	27.1*	-2.0	-0.5
Cc1ccc(F)c(Cn2cnc3c(cnn3C(C)(C)C)c2=O)c1Cl	13.4	-0.6	26.9	2.9	5.7	-7.2
Cc1noc(NS(=O)(=O)c2ccc(NC(=O)CSc3nc4ccccc4s3)cc2)c1C	7.2	5.9	-15.1	28.1*	0.4	5.2
COc1cc(/C=C2\CCCc3c2nc2ccccc2c3C(=O)O)cc([N+](=O)[O-])c1O	16.3	24.9	1.7	1.5	32.3*	1.4
O=C(CC1CC2CCC1C2)OCC(=O)c1c[nH]c2ccccc12 (stereo not drawn)	-4.4	-4.7	-8.0	-1.6	4.1	-4.9
C/C(=N\Nc1cc(C(F)(F)F)ccc1Cl)c1ccncc1	-0.9	-3.4	2.1	6.5	6.8	-10.8
COc1ccc(C(=O)CSC2=C(C#N)C3(CCCCC3)C(C#N)=C(N)N2)cc1	5.0	0.1	-4.4	27.4*	4.7	-0.3
O=C(O)CSc1nc2sc3c(c2c(=O)n1-c1ccccc1)CCC3	1.8	1.6	4.6	3.5	-0.8	3.1
CCOc1ccc(N2CC(C(=O)NCCc3c[nH]c4ccc(C)cc34)CC2=O)cc1 (stereo not drawn)	-3.5	-5.5	-6.8	2.1	12.2	-0.3
COc1ccc(NS(=O)(=O)c2ccc(O)c(C(=O)OCC(=O)Nc3ccc4c(c3)OCCO4)c2)cc1	2.5	10.3	-7.8	10.4	32.1*	0.5
O=C(O)c1cc(NS(=O)(=O)c2ccc3ccccc3c2)ccc1O	5.2	21.3	-1.1	48.0*	2.9	5.0
CC(C)(C)NC(=O)C(OC(=O)c1cccs1)c1ccc(F)cc1 (stereo not drawn)	5.5	-6.6	-1.0	1.1	2.7	0.0

Screening results (PubChem)
